Screens: PubChem BioAssay, several laboratories
SUMO Mot1 rescue: SUMOylation pathway inhibition by Mot1-301 growth rescue; S. cerevisiae Mot1-301 growth rescue, ATP luminescence, 38.5C; percent above DMSO median, 100 means doubled; growth rescue, % at 18.8 µM; actives 1% (n = 320,000); AID 2716;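 active = every valid replicate shows activation above 250% relative to neutral control wells; inactive = the rest, any valid replicate at or below 250%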;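 note: OY570 slx delta 5 strain wells were the positive control but not used for scaling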
AHR activator: activators of human aryl hydrocarbon receptor. P35869. AHR-responsive luciferase reporter cells, luminescence. activation, % at 5 µM. actives 2.5% (n = 320,000); in the data active = activation above about 47%;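 note: 0% = vehicle wells and 100% = reference agonist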
Target sequence (P35869 whole entry, looked up): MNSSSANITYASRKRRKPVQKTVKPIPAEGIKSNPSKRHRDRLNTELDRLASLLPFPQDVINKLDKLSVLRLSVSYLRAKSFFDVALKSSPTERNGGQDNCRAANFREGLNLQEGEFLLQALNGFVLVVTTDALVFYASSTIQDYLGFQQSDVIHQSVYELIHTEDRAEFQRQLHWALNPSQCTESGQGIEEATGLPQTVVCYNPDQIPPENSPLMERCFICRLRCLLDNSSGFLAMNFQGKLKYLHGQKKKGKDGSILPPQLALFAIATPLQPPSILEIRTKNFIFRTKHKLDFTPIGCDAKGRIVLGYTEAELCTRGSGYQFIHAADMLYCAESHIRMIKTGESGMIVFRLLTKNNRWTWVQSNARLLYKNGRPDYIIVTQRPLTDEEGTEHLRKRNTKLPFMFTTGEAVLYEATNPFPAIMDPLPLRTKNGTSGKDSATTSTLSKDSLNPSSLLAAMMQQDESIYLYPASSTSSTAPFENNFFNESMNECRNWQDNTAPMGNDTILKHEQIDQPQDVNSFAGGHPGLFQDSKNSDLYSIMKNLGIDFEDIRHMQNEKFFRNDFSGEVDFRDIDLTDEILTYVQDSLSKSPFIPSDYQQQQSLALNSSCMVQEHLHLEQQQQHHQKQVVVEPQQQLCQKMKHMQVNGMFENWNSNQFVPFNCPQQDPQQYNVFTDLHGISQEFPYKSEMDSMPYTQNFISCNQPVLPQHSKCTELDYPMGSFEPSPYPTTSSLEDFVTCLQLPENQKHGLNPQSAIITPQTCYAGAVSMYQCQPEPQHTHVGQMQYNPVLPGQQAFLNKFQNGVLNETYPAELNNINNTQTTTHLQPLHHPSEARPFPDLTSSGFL
NR3A LBD binder: modulates the human NR3A ligand-binding domain. NR3A LBD differential scanning fluorimetry, Tm shift; 0% = protein alone, 100% = glycine-bound protein. Tm shift relative to glycine control, % at 25 µM. actives 2.5% (n = 340,000). AID 1259313;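 active = melting temperature shift of at least 10% of the positive control shift, at one fixed dose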
AI-2 QS mod: Vibrio harveyi AI-2 quorum sensing modulation; Vibrio harveyi JMH597 AI-2 luminescence/OD600 ratio, 9 h; hits give low values; strain lacks LuxN and CqsS sensors; 0 = neutral-control median; activity change, % at 7.5 µM; actives 0.4% (n = 300,000); in the data active = activity change below about -75%, passing the limit was not always enough;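 note: luminescence divided by OD600 gain over 9 h not by final OD600 alone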
Cardio protect: myocardial damage modulation in H9c2 cells. H9c2 cardiomyocytes, H2O2 injury protection, ATPLite, 2 h. protection from H2O2 cell death, % at 20 µM. actives 0.63% (n = 360,000). AID 588492;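 active = compounds giving at least 50% protection of heart cells from peroxide-induced death in the single-dose screen, raw or plate-pattern-corrected value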;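 note: 0% = DMSO wells with peroxide and 100% = DMSO wells without peroxide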
NTR1 agonist: agonists of human neurotensin receptor NTR1; P30989; NTR1-U2OS beta-arrestin-GFP spot imaging, agonist mode; activation, % at 20 µM; actives 0.17% (n = 330,000); AID 493036;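 active = activation at or above 40% of the spot to cytoplasm intensity ratio, with at least 20 cells analyzed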;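 note: 0% = DMSO without peptide and 100% = 100 nM NTR1 peptide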
Numbers without * were called inactive. An excerpt weighted towards active compounds, which were near 6.2% of everything screened.

O=C(O)c1c[nH]c2c([N+](=O)[O-])cccc2c1=O was read as NR3A LBD binder 1 and Cardio protect 3.
`O=C(NCc1cccnc1)c1cc(C2CCCCN2C(=O)CCCc2ccccc2)on1` (stereo not given) gave Cardio protect -2.
For C/C=C/c1cnc2c(c1)C(=O)N([C@H](C)CO)C[C@H](C)[C@@H](CN(C)C(=O)CN1CCOCC1)O2 the results were Cardio protect 12.
Cc1ccc(-n2nc(C)c(NC(=O)CCl)c2C)cc1C was read as SUMO Mot1 rescue -3, AHR activator 52*, NR3A LBD binder -9, AI-2 QS mod 6, Cardio protect -10 and NTR1 agonist -1.
Screening Cc1ccc(Nc2nc3ccccc3n3cnnc23)cc1C returned SUMO Mot1 rescue -12, AHR activator 20, NR3A LBD binder -1, AI-2 QS mod 12, Cardio protect 2 and NTR1 agonist 4.
For O=C(C1=C[C@@H]2[C@H]3C(=O)N(c4ccc(Cl)cc4)C(=O)[C@H]3[C@@H](C(=O)c3ccc(Cl)cc3)N2C=C1)c1ccccc1 the results were AHR activator 50*, NR3A LBD binder 7, AI-2 QS mod 23, Cardio protect 2 and NTR1 agonist 0.
Screening CCOc1ccc(C(C(=O)NCC2CCCO2)N(Cc2cccs2)C(=O)c2snc(C(N)=O)c2N)cc1 (stereo not given) returned SUMO Mot1 rescue -2, AHR activator 2, NR3A LBD binder 1, AI-2 QS mod 9, Cardio protect 68* and NTR1 agonist 4.
Screening Cc1ccc(NCc2cccc(B(O)O)c2)cc1 returned NR3A LBD binder -3 and Cardio protect -6.
